In PubChem BioAssay one finds inhibition, nuclei count and fluorescence slope data, which are given here for 39 molecules.

Calls of active or inactive are those of the source.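 Rule for the calls, unless noted: active = visually confirmed hit in the image check and inhibition above 20%; inconclusive = visually confirmed hit but inhibition not above 20%; inactive = no visual hit in the image check.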

The term inhibition denotes the change of the read-out against control, counted positive when it falls.

Sequence of Voltage-gated potassium channel subunit beta-2 (Rattus norvegicus) (P62483 whole entry, looked up): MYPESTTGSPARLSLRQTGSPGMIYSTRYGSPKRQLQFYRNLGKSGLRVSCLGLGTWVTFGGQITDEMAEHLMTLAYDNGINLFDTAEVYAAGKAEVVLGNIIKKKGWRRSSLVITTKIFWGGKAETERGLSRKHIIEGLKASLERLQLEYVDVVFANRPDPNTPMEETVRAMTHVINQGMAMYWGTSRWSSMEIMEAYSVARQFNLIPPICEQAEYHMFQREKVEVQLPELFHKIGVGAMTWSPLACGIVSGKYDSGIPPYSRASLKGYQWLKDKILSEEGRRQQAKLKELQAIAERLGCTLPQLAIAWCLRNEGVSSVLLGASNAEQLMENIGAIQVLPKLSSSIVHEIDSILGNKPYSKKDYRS

Test system in the first test: not listed separately
The test can be described thus: endothelial E-selectin expression blockers – imaging, HUVEC, immunofluorescence, MLSMR starter and 10KST1 sets, primary screen (AID 487).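 For inhibition: signal is fraction of cell area covered by stained E-selectin grains.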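 For nuclei count: 100% = median nuclei count of all wells on the same plate.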 The note with it: HUVEC TNFalpha-induced E-selectin immunofluorescence imaging, at 2 µM; inhibition: stronger effect = higher value; nuclei count: measured here: cell number, toxicity.
Turning to `COc1ccc(C(CNC(=O)c2cc(C)oc2C)N2CCOCC2)cc1` (configuration not stated), the inhibition is -140% (inactive) and the nuclei count was determined as 145%.

As to `O=C(CSc1ccc2nnc(-c3ccccc3)n2n1)N1CCN(c2ccccc2)CC1`, the inhibition is -34.8% (inactive) and the nuclei count was determined as 111%.

With `O=C1NC(=O)C(CC(=O)N(Cc2ccco2)C2(C(=O)NC3CCCC3)CCCCC2)N1` (configuration not stated), the inhibition was -67.8% (inactive) and the nuclei count was determined as 127%.

Take `O=C(NCc1cccs1)c1cc2c(s1)CCCC2`: the inhibition is -21.4% (inactive) and the nuclei count came to 126%.

Regarding `O=C(c1ccc(-c2ccccc2)cc1)N1CCN(c2ncccn2)CC1`, the nuclei count came to 85.3% and the inhibition is -38.6% (inactive).

On to `Cc1noc(/C=C/N(C)C)c1S(=O)(=O)N1CCCC(C(=O)N2CCc3ccccc32)C1` (configuration not stated), for which the nuclei count came out at 95.3% and the inhibition is -16.5% (inactive).

For `Cc1cccnc1NC(=O)CCCN1C(=O)c2ccccc2C1=O`, the inhibition is -32.4% (inactive) and the nuclei count stood at 87.7%.

Regarding `O=C1CC(c2ccccc2)CC(O)=C1C=NCCN1CCOCC1` (configuration not stated), the nuclei count was found to be 99.1% and the inhibition was 37.7% (inactive).

On to `CCCCNC(=O)c1nc2ncc(Br)cn2n1`, for which the inhibition was 56.5% (inactive) and the nuclei count was found to be 81.1%.

On to `COc1ccc(NC(=O)C(C)NS(=O)(=O)c2ccc(NC(C)=O)cc2)cc1Cl` (configuration not stated), for which the inhibition was 6.9% (inactive) and the nuclei count was determined as 113%.

As for `CCOc1cc(NC(=O)c2ccco2)c(OCC)cc1NC(=O)Cc1cccc(OC)c1`, the inhibition is 22.4% (inactive) and the nuclei count amounted to 102%.

Turning to `COc1ccccc1Nc1nc2ccccc2[nH]1`, the nuclei count was determined as 96.8% and the inhibition is -12.4% (inactive).

Take `CCN1CCN(c2ncnc3c2cnn3-c2ccc(C)cc2C)CC1`: the inhibition was 1.5% (inactive) and the nuclei count stood at 112%.

On to `Cn1c(=O)[nH]c(=O)c2c1nc(NCCCn1ccnc1)n2Cc1cccc(Br)c1`, for which the inhibition is -53.6% (inactive) and the nuclei count was 112%.

In the case of `CN1CCN(C(=O)C2CCN(S(=O)(=O)c3ccc4c(c3)oc(=O)n4C)CC2)CC1`, the inhibition was -22% (inactive) and the nuclei count amounted to 116%.

Regarding `CN(c1ccccc1C(N)=O)S(=O)(=O)c1ccccc1`, the inhibition is -266% (inactive) and the nuclei count is 108%.

On to `COCC(=O)N(C)c1nnc(-c2ccccn2)s1`, for which the inhibition was -12.1% (inactive) and the nuclei count turned out to be 107%.

With `CCOC(=O)C1CCCN(C(=O)c2sc3nc(-c4ccccc4)cn3c2C)C1` (configuration not stated), the nuclei count stood at 76.5% and the inhibition is 67.6% (active).

As to `Cc1cc(C)nc(NC(=O)c2c(-c3c(Cl)cccc3Cl)noc2C)n1`, the inhibition is -7.8% (inactive) and the nuclei count came out at 109%.

With `O=C(Nc1cnn(C23CC4CC(CC(C4)C2)C3)c1)c1cnn2c(C(F)(F)F)cc(-c3ccco3)nc12`, the inhibition is -107% (inactive) and the nuclei count was determined as 121%.

`O=C(O)c1cccn2c(=O)c3ccccc3nc12`: the nuclei count was found to be 126% and the inhibition is -19.6% (inactive).

Consider `CC(C)Cn1c(N)c(C(=O)NCc2cccs2)c2nc3ccccc3nc21`, for which the nuclei count was determined as 97.2% and the inhibition was -1.8% (inactive).

Turning to `CCCS(=O)(=O)N1CCN(C(=O)c2cccs2)CC1`, the inhibition is -58.9% (inactive) and the nuclei count was found to be 102%.

Regarding `Cc1nc(C)c(C(=O)C2=C(O)C(=O)N(CCN3CCOCC3)C2c2ccco2)s1` (configuration not stated), the inhibition is -2.9% (inactive) and the nuclei count was found to be 104%.

As to `Cc1ccc(S(=O)(=O)N2C(=O)CCC2C(=O)Nc2ccc3c(c2)OCCO3)cc1` (configuration not stated), the nuclei count was determined as 102% and the inhibition was -32.2% (inactive).

`COc1cccc(C2=NOC(C(=O)N3CCc4ccccc4C3)C2)c1` (configuration not stated): the nuclei count is 107% and the inhibition was 10.4% (inactive).

Regarding `Cc1ccccc1C1CC(c2ccccc2)Nc2ncnn21` (configuration not stated), the inhibition was -47% (inactive) and the nuclei count turned out to be 108%.

Turning to `O=S(=O)(c1cccc2nsnc12)N1CCN(c2ncccn2)CC1`, the nuclei count was 120% and the inhibition is -93.3% (inactive).

On to `CCN(CC)S(=O)(=O)c1cccc(-c2nnc(SCC(N)=O)n2CCc2ccccc2)c1`, for which the inhibition is -32.3% (inactive) and the nuclei count is 125%.

Regarding `O=C(O)c1cc(Cl)c(Cl)cc1C(=O)N1CCCC1`, the inhibition is 7% (inactive) and the nuclei count is 104%.

For `Cc1cccc(N2C(=O)CC(N3CCN(c4cccc(C(F)(F)F)c4)CC3)C2=O)c1` (configuration not stated), the nuclei count was 119% and the inhibition is -13.6% (inactive).

Turning to `COCCN(CCOC)c1ncnc2c1cnn2-c1ccccc1`, the inhibition was -14.8% (inactive) and the nuclei count was 107%.

As to `Cc1csc(NC(=O)C2CCCO2)n1` (configuration not stated), the inhibition is -133% (inactive) and the nuclei count was 134%.

For `COC(=O)c1cc2oc(C)cc2n1CC(=O)Nc1ccc(C)c(C)c1`, the inhibition is -84.5% (inactive) and the nuclei count came to 115%.

For `CCOc1ccc2nc(NC(=O)C3CCCN(S(=O)(=O)c4c(C)noc4C)C3)sc2c1` (configuration not stated), the inhibition was -7.3% (inactive) and the nuclei count was 114%.

With `Cc1ccccc1-n1nnnc1SCC(=O)Nc1ccc(S(=O)(=O)N2CCCC2)cc1`, the inhibition is -1% (inactive) and the nuclei count was 110%.

In the case of `Nn1cnnc1SCC(=O)Nc1ccc2c(c1)OCCO2`, the inhibition was -74.7% (inactive) and the nuclei count is 208%.

Turning to `CCN(CC)S(=O)(=O)c1ccc(F)c(C(=O)NCCC(C)C)c1`, the nuclei count came to 99.2% and the inhibition was -22.3% (inactive).

`CCc1ccc(NC(=O)C2CC(=O)N(C(C)C)C2)cc1` (configuration not stated): the nuclei count was found to be 75.6% and the inhibition is -6.6% (inactive).

A further test addresses Voltage-gated potassium channel subunit beta-2 (Rattus norvegicus) (UniProt P62483). The test can be described thus: inhibitors of rat Kvbeta2 reductase activity – biochemical, NADPH fluorescence, primary screen (AID 622;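 active = fluorescence slope higher than the sample average by over 3 SD, cut at about -0.22 in these data, passing the limit was not always enough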;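 note: slope of raw intensity against log time taken from 70 to 1610 s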). The note with it: recombinant KvBeta, 4-cyanobenzaldehyde reduction, at 10 µM, stronger effect = higher value.
As for `COc1ccc(C(CNC(=O)c2cc(C)oc2C)N2CCOCC2)cc1` (configuration not stated), the fluorescence slope is -0.609 (inactive).

Turning to `O=C(CSc1ccc2nnc(-c3ccccc3)n2n1)N1CCN(c2ccccc2)CC1`, the fluorescence slope was -0.592 (inactive).

On to `O=C1NC(=O)C(CC(=O)N(Cc2ccco2)C2(C(=O)NC3CCCC3)CCCCC2)N1` (configuration not stated), for which the fluorescence slope is -0.534 (inactive).

For `O=C(NCc1cccs1)c1cc2c(s1)CCCC2`, the fluorescence slope was -0.479 (inactive).

In the case of `O=C(c1ccc(-c2ccccc2)cc1)N1CCN(c2ncccn2)CC1`, the fluorescence slope is -0.429 (inactive).

Regarding `Cc1noc(/C=C/N(C)C)c1S(=O)(=O)N1CCCC(C(=O)N2CCc3ccccc32)C1` (configuration not stated), the fluorescence slope was -0.537 (inactive).

In the case of `Cc1cccnc1NC(=O)CCCN1C(=O)c2ccccc2C1=O`, the fluorescence slope is -0.409 (inactive).

Turning to `O=C1CC(c2ccccc2)CC(O)=C1C=NCCN1CCOCC1` (configuration not stated), the fluorescence slope is -0.441 (inactive).

Take `CCCCNC(=O)c1nc2ncc(Br)cn2n1`: the fluorescence slope was -0.442 (inactive).

For the molecule `COc1ccc(NC(=O)C(C)NS(=O)(=O)c2ccc(NC(C)=O)cc2)cc1Cl` (configuration not stated), the fluorescence slope was -0.34 (inactive).

As to `CCOc1cc(NC(=O)c2ccco2)c(OCC)cc1NC(=O)Cc1cccc(OC)c1`, the fluorescence slope was -0.397 (inactive).

In the case of `COc1ccccc1Nc1nc2ccccc2[nH]1`, the fluorescence slope is -0.427 (inactive).

On to `CCN1CCN(c2ncnc3c2cnn3-c2ccc(C)cc2C)CC1`, for which the fluorescence slope is -0.538 (inactive).

As to `Cn1c(=O)[nH]c(=O)c2c1nc(NCCCn1ccnc1)n2Cc1cccc(Br)c1`, the fluorescence slope was -0.403 (inactive).

As for `CN1CCN(C(=O)C2CCN(S(=O)(=O)c3ccc4c(c3)oc(=O)n4C)CC2)CC1`, the fluorescence slope is -0.59 (inactive).

As to `CN(c1ccccc1C(N)=O)S(=O)(=O)c1ccccc1`, the fluorescence slope was -0.355 (inactive).

Regarding `COCC(=O)N(C)c1nnc(-c2ccccn2)s1`, the fluorescence slope is -0.167 (inactive).

For `CCOC(=O)C1CCCN(C(=O)c2sc3nc(-c4ccccc4)cn3c2C)C1` (configuration not stated), the fluorescence slope is -0.544 (inactive).

Consider `Cc1cc(C)nc(NC(=O)c2c(-c3c(Cl)cccc3Cl)noc2C)n1`, for which the fluorescence slope was -0.435 (inactive).

Take `O=C(Nc1cnn(C23CC4CC(CC(C4)C2)C3)c1)c1cnn2c(C(F)(F)F)cc(-c3ccco3)nc12`: the fluorescence slope was -0.498 (inactive).

As for `O=C(O)c1cccn2c(=O)c3ccccc3nc12`, the fluorescence slope was -0.313 (inactive).

For the molecule `CC(C)Cn1c(N)c(C(=O)NCc2cccs2)c2nc3ccccc3nc21`, the fluorescence slope is -0.474 (inactive).

As for `CCCS(=O)(=O)N1CCN(C(=O)c2cccs2)CC1`, the fluorescence slope was -0.622 (inactive).

In the case of `Cc1nc(C)c(C(=O)C2=C(O)C(=O)N(CCN3CCOCC3)C2c2ccco2)s1` (configuration not stated), the fluorescence slope is -0.388 (inactive).

For `Cc1ccc(S(=O)(=O)N2C(=O)CCC2C(=O)Nc2ccc3c(c2)OCCO3)cc1` (configuration not stated), the fluorescence slope is -0.446 (inactive).

Consider `COc1cccc(C2=NOC(C(=O)N3CCc4ccccc4C3)C2)c1` (configuration not stated), for which the fluorescence slope was -0.605 (inactive).

As to `Cc1ccccc1C1CC(c2ccccc2)Nc2ncnn21` (configuration not stated), the fluorescence slope is -0.528 (inactive).

Regarding `O=S(=O)(c1cccc2nsnc12)N1CCN(c2ncccn2)CC1`, the fluorescence slope was -0.408 (inactive).

Regarding `CCN(CC)S(=O)(=O)c1cccc(-c2nnc(SCC(N)=O)n2CCc2ccccc2)c1`, the fluorescence slope was -0.592 (inactive).

With `O=C(O)c1cc(Cl)c(Cl)cc1C(=O)N1CCCC1`, the fluorescence slope was -0.311 (inactive).

In the case of `Cc1cccc(N2C(=O)CC(N3CCN(c4cccc(C(F)(F)F)c4)CC3)C2=O)c1` (configuration not stated), the fluorescence slope was -0.386 (inactive).

Take `COCCN(CCOC)c1ncnc2c1cnn2-c1ccccc1`: the fluorescence slope is -0.531 (inactive).

For the molecule `Cc1csc(NC(=O)C2CCCO2)n1` (configuration not stated), the fluorescence slope was -0.494 (inactive).

Consider `COC(=O)c1cc2oc(C)cc2n1CC(=O)Nc1ccc(C)c(C)c1`, for which the fluorescence slope was -0.337 (inactive).

On to `CCOc1ccc2nc(NC(=O)C3CCCN(S(=O)(=O)c4c(C)noc4C)C3)sc2c1` (configuration not stated), for which the fluorescence slope is -0.592 (inactive).

For the molecule `Cc1ccccc1-n1nnnc1SCC(=O)Nc1ccc(S(=O)(=O)N2CCCC2)cc1`, the fluorescence slope was -0.534 (inactive).

Take `Nn1cnnc1SCC(=O)Nc1ccc2c(c1)OCCO2`: the fluorescence slope is -0.351 (inactive).

`CCN(CC)S(=O)(=O)c1ccc(F)c(C(=O)NCCC(C)C)c1`: the fluorescence slope is -0.353 (inactive).

Take `CCc1ccc(NC(=O)C2CC(=O)N(C(C)C)C2)cc1` (configuration not stated): the fluorescence slope is -0.62 (inactive).
